Screening results deposited in PubChem by National Center for Advancing Translational Sciences (NCATS).
FUS suppressor: FUS proteinopathy suppression in yeast | hit rate 0.24% among 390,000 | S. cerevisiae FUS-expressing, growth rescue, OD600, 24 h | Potency, µM (titrated, usually from 76.6 µM), hits mostly activators | AID 1347120;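 also: plate controls were DMSO vehicle for no effect and reference control for full effect; nearly all actives have a fitted effect of over 55% in size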
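Toxicity suppression screen in FUS-yeast. Cells induced with 2% galactose, starting OD 0.005, treated 24hr at 30C with compounds at multiple final concentrations; growth by OD600.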
TDP43 rescue: TDP-43 toxicity inhibition in yeast | TDP-43 expressing yeast growth rescue, BacTiter-Glo, 24 h | Potency, µM (series often up to 46.1 µM), inactives show at the top dose growth rescue (activation), most hits filed as activators | hit rate 1.8% among 410,000 | AID 652104; also: % of control where 0% means no effect; nearly all actives have a fitted effect of over 50% in size
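In this qHTS, compounds that restore growth of yeast expressing TDP-43 appear as activators. Cells (OD600=0.02, galactose medium, raffinose-pregrown) are incubated with compound 24 hr at 30 deg C and growth is quantified by BacTiter-Glo.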
Abeta rescue: restores growth of yeast expressing A-beta42 peptide. yeast expressing A-beta42, growth rescue, OD600, 48 h; response scale: 0% DMSO, 100% iron-clioquinol control. Potency, µM (titrated, usually from 46.1 µM), actives largely listed as activators. hit rate 0.063% among 410,000; also: nearly all actives have a fitted effect of over 55% in size
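Yeast growth medium received pinned compounds, then yeast cells expressing toxic A-beta were added; plates incubated at 30 C for 48 hr. Growth read as absorbance at 600 nm, normalized to DMSO and equimolar FeCl3 plus clioquinol controls.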
aSyn yeast inh: rescues yeast growth from alpha-synuclein toxicity; Yeast expressing alpha-synuclein, growth rescue, BacTiter-Glo, 24 h; Potency, µM (series often up to 46.1 µM), for the others: top-dose growth rescue (activation), most hits filed as activators; hit rate 0.14% among 370,000; also: % of control where 0% means no effect; nearly all actives have a fitted effect of over 65% in size
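Rescue of yeast growth: cells expressing toxic alpha-synuclein, induced in galactose at OD600 0.02, incubated with compound 24 h at 30 C. ATP luminescence quantified growth; inhibitors of toxicity appear as activators.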
* = called active by the depositor; i = inactive; ? = inconclusive; . = not tested or not shown. The list is not random: actives were taken first. Their share in the collection is about 2.1%. Calls follow the shape of the dose curve; as a rule, active = well fitted curve in the direction sought with a large enough effect; inconclusive = small, poorly fitted or top-dose-only effect, or another doubt; inactive = no such curve, though single readings can be large; an effect the other way counts as inactive or inconclusive. Potency is read from the fitted curve at half-maximal effect.

SMILES | FUS suppressor | TDP43 rescue | Abeta rescue | aSyn yeast inh
O=C(CSC1=NCCS1)Nc1ccc(S(=O)(=O)NC2CCCCC2)cc1 | 40µM* | -24% | i | 3%
COc1ccc(-c2cnc(C)o2)cc1S(=O)(=O)Nc1c(C)cc(C)cc1C | i | 25µM* | i | .
Cc1cccc(-c2nc(CCNC(=O)COc3ccccc3)cs2)c1 | i | 35µM* | i | .
Cc1cc(C)nc(SCc2nnc(SCc3ccccc3Cl)o2)n1 | i | 16µM* | i | 18%
Cc1ccc(-c2csc3ncnc(N4CCN(S(=O)(=O)c5cccs5)CC4)c23)cc1 | . | 4.5µM* | i | 15%
Cc1ccc(-c2nc(=Nc3c(C)cc(C)cc3C)sn2-c2ccccc2)cc1 | . | . | . | -45%
O=C(Nc1nc(-c2ccncc2)cs1)c1ccco1 | ? | -17% | i | -8%
CCOc1cccc(NC(=O)C2CC(=O)N(C)C(=Nc3ccc(F)cc3)S2)c1 (stereo unspecified) | i | 25µM* | 16µM* | .
Cn1nccc1-c1coc2c(C(=O)NCc3ccccc3)cccc12 | i | 3.5µM* | i | 14%
COc1cccc(/C=C2\SC(=S)N(CCCC(=O)N(CCO)c3ccccc3)C2=O)c1 | ? | 22µM* | i | ?
CCOC(=O)N1CCN(C(=O)C2CCN(S(=O)(=O)c3cc(Cl)ccc3Cl)CC2)CC1 | ? | 11µM* | i | 15%
CCOC(=O)[C@@]12CCCC3=C1N(CCC3)C(=O)[C@H]2CC(=O)NCCCOC | i | . | . | .
O=C(CSc1ccccc1Cl)c1ccco1 | i | 16µM* | i | 0%
Cc1ccc(NC(=O)C(=O)NNC(=O)c2cccs2)cc1 | i | 3% | i | -5%
O=C(CCS(=O)(=O)c1nc(-c2cccs2)cc(C(F)(F)F)n1)Nc1ccc(Br)cc1 | i | ? | i | .
O=C(N/N=C/c1cc(Cl)ccc1O)c1ccccc1Br | i | 13µM* | ? | 14µM*
CCOC(=O)C1=CCN(S(=O)(=O)c2ccc(C)cc2)C1c1ccccc1 (stereo unspecified) | i | 13% | i | 6%
COc1cccc(-n2cc(C(=O)Nc3cc(OC)c(OC)c(OC)c3)c3ccccc3c2=O)c1 | i | 16% | i | .
CC(=O)N1CCN(C2=NC(=O)N(c3ccc(Br)cc3)C(=O)C2)CC1 | i | . | . | .
CCN(CC)/[N+]([O-])=N/OCOC(=O)C(C)c1ccc(CC(C)C)cc1 (stereo unspecified) | . | . | . | 11%
COc1ccc2c(c1)CN1CN(Cc3ccccc3)S(=O)(=O)CC21 (stereo unspecified) | i | . | . | .
C=C1C=C(C(F)F)n2ncc(C(=O)N3CCCCC3)c2N1 | . | . | . | -1%
c1coc(CN(Cc2ccco2)c2ncnc3c2oc2ccccc23)c1 | ? | 20µM* | i | 1%
C[C@]12CC[C@@H]3c4ccc(O)cc4CC[C@H]3[C@@H]1CCC2=O | i | 4.5µM* | i | 4%
COc1ccc(CC(=O)NO)cc1 | . | . | . | -7%
SMILES | FUS suppressor | TDP43 rescue | Abeta rescue | aSyn yeast inh
O=C(Nc1ccc(-c2csc(Nc3cccc(C(F)(F)F)c3)n2)cc1)c1ccccc1 | i | 20% | i | -10%
CCCCN(C)c1nc(-c2ccco2)c2c(c1C#N)CC(C)(C)OC2 | i | 20µM* | i | -38%
COC(=O)CCC1NC(=O)C(Cc2c[nH]c3ccccc23)NC(=O)C2CC(=O)OC(C)C(NC(=O)C(C)NC(=O)C3CCCN3C(=O)C3CCCN3C(=O)C(C)NC(C)=O)C(=O)NC(CC(C)C)C(=O)NC(CCCCNC(=O)CCC(C(=O)NC(Cc3ccc(O)cc3)C(=O)O)NC1=O)C(=O)NC(Cc1c[nH]c3ccccc13)C(=O)N1CCCC1C(=O)NC(CO)C(=O)N2 (stereo unspecified) | i | . | . | .
NC(=S)N/N=C/C=C/c1ccccc1 | i | 10µM* | i | 5%
Fc1ccc2[nH]c3c(Cl)ncnc3c2c1 | i | ? | i | 10%
O=C(/C=C/c1ccccc1)NC(=S)NNC(=O)c1cccnc1 | i | 16µM* | ? | 7%
O=C(COc1ccccc1C(=O)Nc1ccccc1F)Nc1ccc(Br)cc1 | . | . | . | -11%
CC(C)C(=O)N1CCN(c2ccc([N+](=O)[O-])cc2Cl)CC1 | . | ? | i | -9%
O=C(Nc1ccccc1)N1CCCN(c2ccc(C(F)(F)F)cc2[N+](=O)[O-])CC1 | i | 18µM* | i | 14%
O=[N+]([O-])c1ccc2c(c1)S(=O)(=O)C=C2 | . | . | . | -42%
CCN(CC)S(=O)(=O)c1ccc(N2CCOCC2)c(NC(=O)c2ccc(C#N)cc2)c1 | 28µM* | 1% | i | 2%
O=[N+]([O-])c1ccc(/C=[N+](\[O-])CCO)o1 | i | 11µM* | i | 22%
O=C(COC(=O)c1n[nH]c(=O)c2ccccc12)Nc1cccc(S(=O)(=O)N2CCOCC2)c1 | 40µM* | -13% | i | -3%
C=CCOc1ccc(/C=C/C(C)=N\O)cc1 | i | 10µM* | i | .
COc1ccc([C@H]2OC(=O)C[C@@H]2C(=O)N2CCCCC2)cc1OC | i | . | . | .
Cc1ccc(C(=O)NC2CCSC2=O)cc1 (stereo unspecified) | i | -20% | i | -4%
COc1ccc(Cl)cc1NS(=O)(=O)c1ccc(OC)c(OC)c1 | i | -7% | i | -2%
O=C1C(=O)c2ccc(-c3ccccc3)cc2-c2ccccc21 | i | 3.5µM* | i | -36%
O=C(N/N=C\c1cccc([N+](=O)[O-])c1O)C1COc2ccccc2O1 (stereo unspecified) | i | 11µM* | i | 6.3µM*
CC[C@H](CCCc1ccc(OC)cc1)CCC(=O)N1CCOCC1 | i | . | . | .
Fc1ccccc1CSc1nnc(-c2cccnc2)o1 | i | ? | i | -2%
CSCCCNc1nc(C)nc2c1nnn2Cc1ccccc1 | i | . | . | .
O=[N+]([O-])c1ccc2nc(COCc3nc4ccccc4[nH]3)[nH]c2c1 | i | . | . | .
CCOC(=O)C1CCN(C(=O)CCc2c(C)nc3cc(-c4ccccc4)nn3c2C)CC1 | i | 18µM* | i | 2%
COc1ccc2c(c1)c(=O)oc1cc(OCC(=O)N3CCC(C)CC3)ccc12 | i | ? | i | 14%
COc1ccc(C(=O)NCCSCc2cccc(Cl)c2)cc1OC | i | 20µM* | i | 7%
CCCC12CN3CC(C)(CN(C1)C31CCCCC1)C2=O | i | 12% | i | 0%
